Screening data (PubChem BioAssay)
Only a selection was taken, and hits are over-represented in it overall.
RE007 growth inh = less growth of the S. pombe RE007 Vpr strain; S. pombe RE007 Vpr strain, BacTiter-Glo ATP luminescence, 24 h; Potency, µM (highest dose often 92.2 µM), for inactives: at the top dose activity change, negative = less growth, most hits filed as inhibitors; 0.21% of 360,000 active; AID 651644; active = well fitted falling curve with a large enough effect; inconclusive = small, poorly fitted or top-dose-only effect; inactive = no such curve, though single readings can be large or run the other way; also: potency is read from the fitted curve at half-maximal effect; % is scaled to controls: 0 for no effect and ±100 for the full control effect; nearly all actives have a fitted effect of over 50% in size
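Fission yeast RE007 carrying one integrated HIV-1 vpr copy, seeded at OD 0.01 in PMG+AL medium with 23 nL pinned compound. Grown 24 h at 30 degrees; viability read by BacTiter-Glo luminescence after 5 min.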
TbPYK inhibitor = inhibitors of Trypanosoma brucei pyruvate kinase; Q57TT1; 0.12% of 410,000 active; Potency, µM (titrated, usually from 76.8 µM), without a hit: at the top dose activity, negative = inhibition, usual class: inhibitors; TbPYK enzyme, Kinase-Glo Plus ATP luminescence, 45 min; also: potency is read from the fitted curve at half-maximal effect; % is scaled to controls: 0 for no effect and ±100 for the full control effect; nearly all actives have a fitted effect of over 50% in size
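T. brucei PYK with substrate was exposed to pin-transferred compounds across a concentration series, then started with 130 uM ADP (final). After 45 min at room temperature, Kinase-Glo Plus luminescence was read, normalized and curve-fitted.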
Cycloheximide cs = counter-screen hit for Shiga toxin inhibitors, cycloheximide. AID 2314. 12% of 300,000 active. max response, %. cell reporter, cycloheximide protein synthesis inhibition counterscreen; in the data active = max response mostly above about 13%, no sharp cut-off; inactive = mostly below about 14%; also: read at 38.3 µM for the half of the compounds with a filed dose; 0% is about no effect
Shiga inhibitor = inhibitors of Shiga toxin in Vero cells; Vero cells, Shiga toxin protein synthesis inhibition reporter; inhibition, % at 38.7 µM; 9.2% of 290,000 active; AID 2315; in the data active = inhibition mostly above about 28%, no sharp cut-off; inactive = mostly below about 43%; also: 0% is about no effect
LmPK inhibitor = LmPK (Leishmania mexicana) enzyme inhibition; Q27686; purified LmPK, Kinase-Glo ATP luminescence, 1 h; Potency, µM (series often up to 57.5 µM), for the others: at the top dose activity change, negative = inhibition, most hits filed as inhibitors; 0.37% of 290,000 active; AID 1721; also: potency is read from the fitted curve at half-maximal effect; % is scaled to controls: 0 for no effect and ±100 for the full control effect
Target sequence (Q27686 whole entry, looked up): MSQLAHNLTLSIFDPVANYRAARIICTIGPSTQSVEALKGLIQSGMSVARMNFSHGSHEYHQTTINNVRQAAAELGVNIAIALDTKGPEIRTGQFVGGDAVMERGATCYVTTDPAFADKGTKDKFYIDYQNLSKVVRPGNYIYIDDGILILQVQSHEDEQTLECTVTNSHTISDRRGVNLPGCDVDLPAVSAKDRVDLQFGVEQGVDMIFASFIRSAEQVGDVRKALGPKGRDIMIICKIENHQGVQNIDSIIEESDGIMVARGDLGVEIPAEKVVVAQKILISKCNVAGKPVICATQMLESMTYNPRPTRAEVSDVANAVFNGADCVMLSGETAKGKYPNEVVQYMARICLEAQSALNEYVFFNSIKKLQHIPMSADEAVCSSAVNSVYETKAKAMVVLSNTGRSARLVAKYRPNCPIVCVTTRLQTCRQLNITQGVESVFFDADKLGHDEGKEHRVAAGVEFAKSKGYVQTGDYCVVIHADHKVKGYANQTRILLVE
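Kinase-Glo luminescence read after 1 h RT reaction of 0.1 nM LmPK with 0.5 mM PEP and 0.1 mM ADP. Activity scaled between uninhibited and enzyme-free controls.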
Giardia FBPA inh-1 = inhibitors of Giardia lamblia fructose-1,6-bisphosphate aldolase; A8B2U2; purified Giardia FBPA; Potency, µM (series often up to 59.6 µM), inactives show at the top dose activity, negative = inhibition, actives largely listed as inhibitors; 0.71% of 290,000 active; also: potency is read from the fitted curve at half-maximal effect; % is scaled to controls: 0 for no effect and ±100 for the full control effect; nearly all actives have a fitted effect of over 55% in size
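Giardia FBPA (40 nM reagent) was preincubated 10 min at RT with compound (up to 57.5 uM final), then substrate plus GAPDH/TPI/NAD/arsenate coupling system with diaphorase/resazurin was added; resorufin fluorescence (525/598 nm) was read after 20 min.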
Giardia growth = blocks growth of Giardia lamblia trophozoites; AID 2785; Potency, µM (titrated, usually from 57.5 µM), for inactives: at the top dose activity change, negative = inhibition, usual class: inhibitors; 5% of 1,500 active; shares compounds with Giardia FBPA inh-1; Giardia lamblia trophozoite growth inhibition;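 also: potency is read from the fitted curve at half-maximal effect; trophozoites exposed to compound for 48 h at 37 °C; % is scaled to controls: 0 for no effect and ±100 for the full control effect; nearly all actives have a fitted effect of over 70% in size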
Mammal cell tox = mammalian cytotoxicity of Giardia aldolase inhibitor hits | AID 2786 | Potency, µM (doses to about 57.5 µM), inactives show top-dose viability change, negative = toxicity, usual class: inhibitors | mammalian cell viability counter-screen, qHTS | 4% of 1,500 active | shares compounds with Giardia FBPA inh-1;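 also: Chinese hamster ovary cells used as mammalian cytotoxicity surrogate; viability measured as cellular ATP by luminescence; potency is read from the fitted curve at half-maximal effect; compound exposure lasted 48 h before reading; % is scaled to controls: 0 for no effect and ±100 for the full control effect; nearly all actives have a fitted effect of over 60% in size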
Giardia FBPA inh-2 = confirmation of Giardia fructose-bisphosphate aldolase inhibitors | shares compounds with Giardia FBPA inh-1 | purified Giardia aldolase enzyme activity, qHTS | Potency, µM (doses to about 57.5 µM), for the others: at the highest dose activity change, negative = inhibition, usual class: inhibitors | 5% of 1,500 active; also: potency is read from the fitted curve at half-maximal effect; % is scaled to controls: 0 for no effect and ±100 for the full control effect; nearly all actives have a fitted effect of over 45% in size
Rabbit aldolase = selectivity test for Giardia aldolase inhibitors: rabbit aldolase | shares compounds with Giardia FBPA inh-1 | Rabbit muscle FBPA enzyme inhibition, selectivity counter-screen | Potency, µM (highest dose often 57.5 µM), for inactives: top-dose activity, negative = inhibition, usual class: inhibitors | 4% of 1,500 active | AID 2794; also: potency is read from the fitted curve at half-maximal effect; % is scaled to controls: 0 for no effect and ±100 for the full control effect; nearly all actives have a fitted effect of over 60% in size
GAPDH coupling = counter-screen for Giardia aldolase inhibitors: GAPDH coupling enzyme | AID 2795 | GAPDH coupling enzyme counterscreen, biochemical, qHTS | 6% of 1,500 active | Potency, µM (highest dose often 57.5 µM), for inactives: top-dose activity change, negative = inhibition, most hits filed as inhibitors | shares compounds with Giardia FBPA inh-1; also: potency is read from the fitted curve at half-maximal effect; % is scaled to controls: 0 for no effect and ±100 for the full control effect; nearly all actives have a fitted effect of over 55% in size
Starred values were filed as active, the others as inactive; ? = inconclusive; . = not tested or not shown; [ ] = remark or other dose. Unless noted, calls follow the shape of the dose curve; as a rule, active = well fitted curve in the direction sought with a large enough effect; inconclusive = small, poorly fitted or top-dose-only effect, or another doubt; inactive = no such curve, though single readings can be large; an effect the other way counts as inactive or inconclusive.

SMILES | RE007 growth inh | TbPYK inhibitor | Cycloheximide cs | Shiga inhibitor | LmPK inhibitor | Giardia FBPA inh-1 | Giardia growth | Mammal cell tox | Giardia FBPA inh-2 | Rabbit aldolase | GAPDH coupling
N#Cc1ccccc1S(=O)(=O)N1CCN(CC(O)COc2ccccc2F)CC1 (stereo unspecified) | -9.2% | -1.1% | -5.9 | 2.9 | 0.4% | 15.8µM* | ? | -9.6% | 7.7% | 2.8% | 8.7%
CCOc1ccc(CNC(=O)c2c(C)nn(-c3ccc(F)cc3)c2-n2cccc2)cc1 | . | -8.2% | . | . | . | . | . | . | . | . | .
CC1(C)C(=O)NC2=C1C(=O)C(=O)c1ccccc12 | . | . | -17.5 | -17.2 | . | 0.158µM* | 15.8µM* | 20µM* | 1.12µM* | 0.891µM* | 1.26µM*
O=C(Nc1nnc(C2=COCCO2)o1)c1ccc(F)cc1 | -18.9% | -5.5% | 1.1 | 25.7 | 4.4% | 31.6µM* | ? | 5.3% | -7.3% | -11.7% | -10.4%
CN(C)CCCN(C(=O)c1ccc(C(=O)c2ccccc2)cc1)c1nc2cc3c(cc2s1)OCCO3 | 12.8% | 0.6% | -3.0 | 18.7 | -0.1% | . | . | . | . | . | .
N#Cc1cc2cc3c(cc2nc1N1CCCCC1)OCCO3 | -2.4% | -16.6% | 21.8* | 46.1 | 1.2% | 6.29µM* | 56.2µM* | -26.3% | -9.3% | -0.6% | -1.9%
CC(C)(C)NC(=O)/C(=C\c1ccco1)NC(=O)c1cccs1 | 2.6% | -6.3% | -1.3 | -8.0 | -4.0% | 11.0% | . | . | . | . | .
CC(C)c1ccc(/C=N/N2CCCCC2)cc1 | 9.8% | -14.1% | 31.2* | 139.3* | 0.0% | 14.1µM* | -15.1%[10.4 µM] | -1.0% | -7.6% | -5.5% | -6.0%
O=S(=O)(c1ccc(F)cc1)N(Cc1nc(-c2ccc(Cl)cc2)no1)C1CCCCC1 | . | 3.1% | . | . | . | . | . | . | . | . | .
CNC(=S)NNS(=O)(=O)c1ccc(OC)cc1OC | 7.2% | -20.9% | 6.9 | -9.2 | 7.5% | 19.9µM* | 22.0% | -3.7% | 2.2% | 5.6% | 7.1%
C=C/C1=C/Cc2ccccc2C(C[N+](=O)[O-])C(C(=O)OC)(C(=O)OC)C1 (stereo unspecified) | . | . | . | . | . | 0.7%[12.9 µM] | . | . | . | . | .
O=C1NC(=O)/C(=C/c2ccc(-c3cc(C(=O)O)ccc3Cl)o2)S1 | 9.0% | -15.9% | -1.0 | -7.1 | -17.2% | 31.6µM* | 63.8% | 8.4% | 1.6% | -2.3% | 8.8%
COc1cc(NC(=O)Cc2noc3ccccc23)cc(OC)c1OC | . | 0.0% | . | . | . | . | . | . | . | . | .
COc1ccc(/C=N\N=C(N)N)cc1 | -28.7% | 1.2% | -1.6 | 0.9 | 0.0% | 5.6% | . | . | . | . | .
COc1cccc(OC)c1C(=O)Nc1sc2c(c1C(N)=O)CCN(Cc1ccccc1)C2 | -2.4% | 0.2% | 1.1 | -0.4 | 4.5% | 12.6µM* | -54.2% | -5.9% | -1.7% | 14.7% | -10.1%
CCOc1ccc(C2C(C(=O)Nc3ccccc3OC)=C(C)Nc3c(C(=O)Nc4cccc(C)c4)cnn32)cc1 (stereo unspecified) | . | -9.5% | . | . | . | . | . | . | . | . | .
COc1ccc(Br)cc1CN1CCN(Cc2c[nH]c3ccccc23)CC1 | -19.8% | -16.1% | -3.7 | 13.1 | -4.7% | 14.1µM* | 15.8µM* | -16.0% | 2.3% | 9.2% | 5.0%
CC(=O)N[C@@H](Cc1c[nH]c2ccccc12)C(=O)OCC(=O)Nc1ccc2c(c1)OCO2 | 6.1% | 5.4% | . | . | . | . | . | . | . | . | .
